# Shown is part of a subset that was picked to be rich in hits.
# MgrA DNA FP: modulators of Staphylococcus aureus MgrA DNA binding; actives 0.13% (n = 84,000); fluorescence polarization; AID 602314; inhibition, % (no concentration beside the values); in the data active = inhibition above about 30%, passing the limit was not always enough;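 note: higher means less MgrA bound to DNA so lower polarization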
# A number is an active result; . = inactive.
SMILES,MgrA DNA FP
COc1ccc(C2Sc3ccccc3N(CCN(C)C)C(=O)C2OC(C)=O)cc1 (configuration not stated),.
O=[N+]([O-])c1cc(Cl)c(-n2cccc2)cc1SCc1ccc(Cl)c(Cl)c1,.
Cc1[nH]c2ccc(C(=O)O)cc2c1C,.
Cc1ccc(N2C(=O)NC(=O)/C(=C/c3ccc(Br)o3)C2=O)cc1Cl,49
COc1ccc(CCN=Cc2ccccn2)cc1OC,.
O=S(=O)(c1ccc2nsnc2c1)N1CCCCC1c1cccnc1 (configuration not stated),.
Cn1c(SCC(=O)c2ccc(F)cc2)nnc1-c1ccco1,.
COCC(=O)N(Cc1cc2cc3c(cc2nc1Cl)OCO3)CC1CCCO1 (configuration not stated),.
COC(=O)c1cccc2c1C(=O)c1ccccc1-2,.
Cc1cc(C)c2nc(N3CCCN(C(=O)c4ccco4)CC3)c(C#N)cc2c1,48.6
O=C(O)c1ccc(N2CCCC2)cc1,.
N#C/C(=C\c1ccc(/C=C(\C#N)S(=O)(=O)c2ccccc2)cc1)S(=O)(=O)c1ccccc1,.
O=C1NC(=O)N(C2CCCCC2)C(=O)/C1=C\C=C\c1ccco1,.
Cc1ccc(C)n1C(Cc1c[nH]c2ccccc12)C(=O)O (configuration not stated),65.7
CCOc1ccc(C(=O)CSc2nnc(-c3ccco3)c(-c3ccco3)n2)cc1NC(=O)CC,91.9
CN1CCCc2cc(/C=C3\CC/C(=C/c4ccc5c(c4)N(C)CCC5)C3=O)ccc21,.
O=C(O)c1cc2c3c(c1)C1C=CCC1C(c1ccccc1F)N3CC1CC=CC21 (configuration not stated),74.1
O=C1CCc2cc(C(=O)CSc3ccccc3)ccc2N1,.
CCN1C(=O)/C(=C/c2cn(CC)c3ccccc23)NC1=S,.
N#CCNS(=O)(=O)c1cc(Cl)ccc1Cl,.
O=C(OCC1c2ccccc2-c2ccccc21)ON1C(=O)CCC1=O,68.4
COC(=O)c1sccc1Oc1ccc(C(F)(F)F)cc1NC(=O)c1ccccc1OC,.
O=C(O)c1cc(Br)c(Br)s1,.
N#Cc1ccc(-c2nc3ccccc3c(=O)[nH]2)cc1,.
O=C1NC(=O)N(c2ccccc2)C(=O)/C1=C\c1ccc(C(=O)O)cc1,.
SMILES,MgrA DNA FP
CCOC(=O)c1ccc2c(c1)C1C=CCC1C(c1ccc(Cl)cc1Cl)N2 (configuration not stated),.
O=C(O)c1cccc(-n2cccc2)c1,.
O=C(/C=C/Nc1cccc(C(F)(F)F)c1)c1ccco1,.
FC(F)(F)c1cccc(-c2nnc(-c3ccncc3)o2)c1,.
Cc1ccc(-c2csc(COC(=O)C(C)(C)C)n2)cc1,.
NC(CO)C(=O)N/N=C/c1ccc(O)c(O)c1O (configuration not stated),62.4
Cc1oc(C(C)(C)C)cc1-c1cc(NC(=O)c2ccccc2)n[nH]1,.
CN1C(=O)/C(=c2/[nH][nH]c(=O)/c2=C\C=C\c2ccccc2)C(=O)c2ccccc21,55.7
Cc1ccc(S(=O)(=O)N=S(C)(C)=O)cc1,.
FC(F)(F)c1cc(-n2c(CCc3nc(-c4ccc(Cl)cc4)no3)n[nH]c2=S)cc(C(F)(F)F)c1,.
CN1CCCc2cc(/C=C3\CCC(C4CCCC4)C3=O)ccc21 (configuration not stated),.
O=C(Nc1ccc2nc3c(=O)[nH]c(=O)[nH]c3nc2c1)C(F)(F)F,56.8
CCN(CC)CCCC(C)Nc1c2ccc(Cl)cc2nc2ccc(OC)cc12 (configuration not stated),60.5
O=C(Nc1nc2c(s1)CCCC2)c1ccncc1,41.7
COC(=O)N1c2ccccc2C=CC1C#N (configuration not stated),.
CC(C)c1cc2cc(/C=C/C(=O)O)c(O)cc2o1,60.4
CCCc1ccc(-c2nc(CS(=O)(=O)c3ccsc3)no2)cc1,.
O=C1OC(c2ccccc2)OC(=O)C1=Cc1cccc(OCc2ccccc2)c1 (configuration not stated),56
CCCc1oc(C(=O)O)cc1CN(CC)CC,.
CCSc1nc(C)c2cc(OC)ccc2n1,.
CC(C)(O)C1Cc2cc(/C=C/C(=O)O)c(O)cc2O1 (configuration not stated),.
Cc1cc2c(=O)oc(-c3ccc(C(C)(C)C)cc3)nc2s1,.
CN1CCCc2cc(CN)ccc21,63
Cc1ccc(S(=O)(=O)OCC(C)(C)[N+](=O)[O-])cc1,.
COc1cccc(NC(=S)N(CCC#N)CCC#N)c1,.
SMILES,MgrA DNA FP
CCc1cc2cc(C)cc(C)c2nc1SCC(=O)N1CCN(C(=O)c2ccco2)CC1,.
Cc1ccc(S(=O)(=O)N=C2C=CC(=O)C=C2)cc1,48.4
CC1=NN(c2cccc(C(=O)O)c2)C(=O)/C1=C\c1ccc(-c2cc([N+](=O)[O-])ccc2C)o1,.
Clc1ccc(-c2nc(N3CCCCC3)c3ccccc3n2)cc1,.
O=C(c1ccco1)N1CCCN(C(=O)c2ccco2)CC1,.
CC1CCN(C(=O)CN2C(=O)CSc3ncccc32)CC1,.
CC1=CS(=O)(=O)CC1Sc1n[nH]c(C)n1 (configuration not stated),.
COc1ccc(-c2nc3c4c5c(sc4ncn3n2)C(C)(C)NC(C)(C)C5)cc1OC,.
CCN(C(=O)c1cnc(SC)cc1C(F)(F)F)c1ccc(Cl)cc1,.
COC(=O)C(C(=O)OC)C(Nc1ccccc1)c1ccccc1 (configuration not stated),101.2
CC(=O)Nc1ccc(C(=O)COc2ccccc2O)cc1,.
O=C(Nc1ccc(Cl)cc1)OCCSc1nc2ccccc2s1,.
CC(C)c1ccc(OCc2ccc(C(=O)NCc3ccco3)cc2)cc1,.
Fc1ccc(C2Nc3ccc(Br)cc3C3C=CCC32)cc1 (configuration not stated),.
Cc1ccc(C)n1-c1cccc(N)c1,.
CC(C)(C)c1cc(/C=N/n2c(N)nc3ccccc32)cc(C(C)(C)C)c1O,.
CCOC(=O)c1c(NC(=O)CCN2C(=O)c3ccccc3C2=O)sc(C(C)=O)c1C,.
Cc1cccc(N2C(=O)c3cccc4c(N5CCNCC5)ccc(c34)C2=O)c1,.
CCn1c(SCC(=O)c2ccccc2)nnc1-c1ccco1,.
Cc1cc(C)c(C#N)c(SC2CCc3ccccc3C2=O)n1 (configuration not stated),.
Cn1c(CNC(=O)c2ccc(Cl)cc2)nnc1SCC(=O)N1CCc2ccccc2C1,.
Cc1ccc(/C=C2/SC(=S)N(CCc3ccc(Cl)cc3)C2=O)o1,.
C/C(N)=C\C(=O)Nc1ccccc1,.
CC1=NN(c2cccc(C(=O)O)c2)C(=O)/C1=C\c1ccc(-c2ccc(Cl)c(C(=O)O)c2)o1,.
CC(C)c1ccc(NC(=O)CNS(=O)(=O)c2ccccc2)cc1,.
SMILES,MgrA DNA FP
CCOc1ccc(N/C=C/C(=O)c2ccco2)cc1,.
O=C1CC(=O)c2c1cccc2[N+](=O)[O-],.
O=C(CSc1nnc2ccccn12)Nc1cccc(C(F)(F)F)c1,.
CCN1C(N)=C(C#N)C(c2ccc3[nH]c4ccccc4c3c2)c2nc(C)oc21 (configuration not stated),.
CCOc1ccc(NC2=CC(=O)C=CC2=O)cc1,56.0
O=C1c2ccccc2CC1Sc1nnc(-c2ccco2)c(-c2ccco2)n1 (configuration not stated),96
COc1cccc(/C=C2\C(=O)NC(=O)N(c3cccc(OC)c3)C2=O)c1,.
O=C(/C=C/c1ccccc1)Nc1nc2c(s1)CCCC2,.
CN1C(=O)/C(=C\C(=O)c2cccs2)c2ccccc21,.
CCOc1ccc(CN2CCC(C(=O)NCC3CCCO3)CC2)cc1OC (configuration not stated),.
O=C(CSc1ncccc1C(=O)N1CCC(Cc2ccccc2)CC1)c1ccccc1,.
O=C(O)c1cc2c3c(c1)C1C=CCC1C(c1ccc(F)cc1)N3CC1CC=CC21 (configuration not stated),.
